# From the supplement of paper PMC13380429
# Assays:
# [1] = system: Vero E6 infected with SARS-CoV-2; assay: morphology score (similarity to uninfected cells); higher = more like uninfected cells; conditions: 24 h
# [2] = system: Vero E6 infected with SARS-CoV-2; assay: SARS-CoV-2 infection rate relative to infected DMSO; higher = more infection, active = 60 or less; conditions: 24 h
SMILES,morphology score [1],SARS-CoV-2 infection rate [2]
Cc1c(C)c(NCC(=O)N(C)C2CCN(Cc3ccc(C(N)=O)cc3)CC2)c(C)c(C)c1N (10 µM),0.211,91% (inactive)
Oc1nc(O)c2nc(O)[nH]c2n1 [uric-acid] (10 µM),-0.0319,106% (inactive)
CCCCOc1cc(CC2CNC(=O)N2)ccc1OC (stereo unspecified) (10 µM),0.429,86% (inactive)
C=CC(=O)Nc1cccc(Oc2nc(Nc3ccc(N4CCN(C)CC4)cc3)ncc2Cl)c1 (10 µM),-0.115,118% (inactive)
COc1ccc(-n2[nH]c3c4c(ncc3c2=O)CCCCC4)cc1 (10 µM),0.194,96% (inactive)
CO[C@H]1/C=C/O[C@@]2(C)Oc3c(C)c(O)c4c(O)c(c(/C=N/N5CCN(C6CCCC6)CC5)c(O)c4c3C2=O)NC(=O)/C(C)=C\C=C\[C@H](C)[C@H](O)[C@@H](C)[C@@H](O)[C@@H](C)[C@H](OC(C)=O)[C@@H]1C [rifapentine] (10 µM),0.192,107% (inactive)
COC(=O)C1=C(C)N(C)C(C)=C(C(=O)OC)C1c1ccc(C(F)(F)F)cc1 (10 µM),-0.13,114% (inactive)
Cc1nc(Nc2ccc(F)cc2)nc(N2CCc3ccccc3C2C)c1C (stereo unspecified) [revaprazan] (10 µM),0.59,42.5% (active)
CC(=O)Nc1ccc(C(=O)O)cc1 [acedoben] (10 µM),0.0304,102% (inactive)
Cc1ncc([N+](=O)[O-])n1CC(O)CN1CCOCC1 (stereo unspecified) [morinidazole] (10 µM),0.12,111% (inactive)
N=C(N)S/C=C\C(=O)O (10 µM),0.101,108% (inactive)
CC(=O)Nc1ccc(OC(C)=O)cc1 [diacetamate] (10 µM),0.116,99.5% (inactive)
CCCC[C@H]1OC(=O)c2ccccc21 [butylphthalide] (10 µM),-0.108,102% (inactive)
COC(=O)/C=C/C(=O)N[C@@H]1CC[C@@]2(O)[C@H]3Cc4ccc(O)c5c4[C@@]2(CCN3CC2CC2)[C@H]1O5 [beta-funaltrexamine] (10 µM),0.0225,99% (inactive)
O=C1C(O)=C(O)C(=O)C(O)=C1O [tetroquinone] (10 µM),0.0422,106% (inactive)
O=C(O)C1=CCCN(CCOC(c2ccc(C(F)(F)F)cc2)c2ccc(C(F)(F)F)cc2)C1 (10 µM),0.0171,103% (inactive)
CN(C)C(=S)SC(=S)N(C)C [tetramethylthiuram-monosulfide] (10 µM),-0.225,116% (inactive)
COc1cccc(OC)c1-c1ccc(C[C@H](NC(=O)c2c(Cl)cccc2Cl)C(=O)O)cc1 (10 µM),-0.141,102% (inactive)
CCCCOc1ccc(CC(=O)NO)cc1 [bufexamac] (10 µM),0.234,94% (inactive)
CO[C@@H]1[C@@H](OC(N)=O)[C@@H](O)[C@H](Oc2ccc3c(O)c(NC(=O)c4ccc(O)c(CC=C(C)C)c4)c(=O)oc3c2C)OC1(C)C [novobiocin] (10 µM),0.165,95% (inactive)
C[C@]12CCC(=O)C(O)=C1CC[C@@H]1[C@@H]2CC[C@]2(C)C(=O)CC[C@@H]12 [formestane] (10 µM),-0.134,115% (inactive)
O=C(Cc1cccc(OC(F)(F)F)c1)Nc1ccc(CCCCc2nnc(NC(=O)Cc3ccccn3)s2)nn1 (10 µM),-0.0099,104% (inactive)
CC(COc1ccccc1)N(CCCl)Cc1ccccc1 (stereo unspecified) [phenoxybenzamine] (10 µM),0.146,106% (inactive)
O=C1C(O)=C([C@H]2CC[C@H](c3ccc(Cl)cc3)CC2)C(=O)c2ccccc21 [atovaquone] (0.833333 µM),0.028,106% (inactive)
Cc1c(C(=O)NC2CCCCC2)sc2nc3ccc(N)cc3n12 (10 µM),0.0842,105% (inactive)
C/C(=N\NC(=O)C(NC(=O)c1ccccc1)c1n[nH]c(=O)c2ccccc12)c1cccc(Br)c1 (stereo unspecified) (10 µM),0.029,98.5% (inactive)
NC(=S)N/N=C/c1ccncc1 [perchlozone] (10 µM),-0.0589,114% (inactive)
C[C@]12C=CC(=O)N[C@@H]1CC[C@@H]1[C@@H]2CC[C@]2(C)[C@@H](C(=O)Nc3cc(C(F)(F)F)ccc3C(F)(F)F)CC[C@@H]12 [dutasteride] (10 µM),0.111,111% (inactive)
